Rows were chosen to be rich in hits. Some 0.99% of all compounds tested hit in one or more screens of this group.
TRHR agonist – agonists of human TRH receptor; P34981; TRHR cells, calcium flux fluo-8, FDSS agonist mode; activation, % at 2 µM; 360,000 tested, 0.18% active; in the data active = activation above about 30%; note: 0% is about no effect
Target sequence (P34981 whole entry, looked up): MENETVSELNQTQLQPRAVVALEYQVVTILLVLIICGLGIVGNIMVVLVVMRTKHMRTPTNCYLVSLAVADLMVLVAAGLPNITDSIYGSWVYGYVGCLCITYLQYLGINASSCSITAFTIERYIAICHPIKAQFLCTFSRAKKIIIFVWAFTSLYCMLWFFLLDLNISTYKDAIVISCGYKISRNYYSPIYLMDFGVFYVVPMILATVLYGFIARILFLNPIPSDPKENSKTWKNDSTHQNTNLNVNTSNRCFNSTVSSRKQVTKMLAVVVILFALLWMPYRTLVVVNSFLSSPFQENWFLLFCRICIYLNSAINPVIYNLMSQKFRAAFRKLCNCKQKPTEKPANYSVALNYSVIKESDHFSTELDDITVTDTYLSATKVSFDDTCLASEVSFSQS
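TRHR-expressing cells loaded with fluo-8 calcium dye; 23 nL library compound pin-transferred, kinetic FDSS fluorescence (Ex 480/Em 530) recorded about 180 s for agonist-induced calcium release, before a 10 nM TRH EC20 addition for potentiator mode.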
TRPV1 potentiator – human TRPV1 potentiation; Q8NER1; TRPV1-expressing cells, Fluo-8 calcium influx, capsaicin EC20 potentiation; potentiation, % at 8.33 µM; 320,000 tested, 0.02% active; in the data active = potentiation above about 80%; inconclusive = between about 30% and that limit; note: 0% is about no effect
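Fluo-8 calcium influx in TRPV1-expressing cells, kinetic read (ex 480/em 520 nm). Compound added and read 3 min for agonist activity, followed by capsaicin at EC20 final and 2 min further read for enhancement.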
TRPML1 ag – human mucolipin-1 channel agonism; Q9GZU1; activation, % (no concentration beside the values); TRPML1-expressing cells, Ca2+ dye fluorescence, FDSS; 410,000 tested, 0.12% active; in the data active = activation above about 50%; inconclusive = mostly about 30% to 49%; note: 0% is about no effect
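Cells: TRPML1-DL, 1X Tet inducer, ~16 h at 37 degrees C/5% CO2. Dye: ABD Ca8 no-wash + quencher, 45-90 min RT. Read: 10 s baseline, compound add, 110 s agonist phase; 54-4 EC80 (4uM final), 110 s antagonist phase.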
TRPML1 blocker – blocks the human TRPML1 channel; Q9GZU1; TRPML1-inducible cells, Ca2+ dye fluorescence, FDSS; stronger effect = lower value; inhibition of EC80 agonist-evoked calcium signal; activity change, negative = inhibition, % (concentration not given with the values); 390,000 tested, 0.02% active; in the data active = activity change below about -50%; inconclusive = between about -30% and that limit;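 note: stimulus is agonist 54-4 at its EC80 concentration; % is set by controls: 0 for no effect and ±100 for the full control effect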
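Tet-induced TRPML1-DL cells loaded with Ca8 no-wash calcium dye were read kinetically on FDSS. Compound addition was followed by EC80 agonist 54-4 (4 uM final); inhibition was read over 110 s.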
TRPV1 agonist – activates the human vanilloid receptor TRPV1 | Q8NER1 | TRPV1-expressing cells, Fluo-8 calcium influx, agonist mode | activation, % at 8.33 µM | 320,000 tested, 0.19% active; in the data active = activation above about 80%; inconclusive = between about 30% and that limit; note: 0% is about no effect
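Cells expressing TRPV1 were dye-loaded with Fluo-8 and read kinetically: 10 s baseline, 3 min after compound (agonist portion), then 2 min after EC20 capsaicin (allosteric enhancer portion). Calcium-bound dye fluorescence at 480/520 nm.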
TRHR enhancer – TRH receptor (human) allosteric enhancement; AID 493056; 360,000 tested, 0.66% active; TRHR cells, fluo-8 calcium fluorescence, EC20 TRH enhancement; P34981; enhancement, % at 2 µM; in the data active = enhancement above about 30%; note: 0% is about no effect
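TRHR-expressing cells loaded with fluo-8 calcium dye were read kinetically (ex 480/em 530) during compound addition, then stimulated with an EC20 of TRH (10 nM final). Enhancement of the Gq-mediated intracellular calcium response was scored.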
* = called active by the depositor; ? = inconclusive; / = no result given; ! = not confirmed by another sample.

SMILES | TRHR agonist | TRPV1 potentiator | TRPML1 ag | TRPML1 blocker | TRPV1 agonist | TRHR enhancer
CCc1ccc(NC(=O)CSc2nnc(-c3ccccc3)n2C)cc1 | / | / | -2 | / | / | /
O=C(NCCc1ccccc1Cl)C1CCC(=O)N(C2CCCCCC2)C1 (stereo not given) | 0 | -3 | 0 | 18 | 4 | 4
CC1(C)OB(c2cnc(C#N)nc2)OC1(C)C | / | / | 0 | / | / | /
CC1OC(O[C@H]2CC[C@]3(C)C4C=C[C@]56OC[C@@]7(CC[C@@H](C)[C@H](C)C75)[C@H](O)C[C@@]6(C)[C@]4(C)CC[C@H]3C2(C)C)C(OC2OC(CO)C(O)C(O)C2OC2OCC(O)C(O)C2O)C(O)C1O (stereo not given in full) | 48* | -45 | / | / | ? | -22
O=C(COc1ccc(C(=O)c2ccc(F)cc2)cc1)Nc1cccc(S(=O)(=O)N2CCOCC2)c1 | / | / | 1 | 13 | / | /
O=C(CNC(=O)c1ccccc1)OC(Cc1ccccc1)C(=O)Nc1cc(C(F)(F)F)ccc1Cl (stereo not given) | -3 | / | / | / | / | -7
COc1cccc(NC(=S)NNC(=O)Cn2nc([N+](=O)[O-])cc2C)c1 | 0 | 15 | 1 | -7 | -1 | 41*
CC(=O)c1ccc(N2CCN(C(=O)c3cc4cc5cc(C)ccc5nc4s3)CC2)cc1 | 1 | / | 0 | 16 | / | 49*
O=S(=O)(Nc1cccc2cccnc12)c1cccs1 | 0 | 7 | 2 | -5 | 14 | -4
Cc1ccc(N/C=C(\[N+](=O)[O-])S(=O)(=O)c2ccccc2)cc1 | 0 | 1 | 0 | -6 | 3 | 31*
Nc1c(C(=O)Nc2nccs2)sc2nc(-c3cccs3)cc(C(F)(F)F)c12 | -1 | -5 | 23 | -2 | -1 | 28
CC(C)(C)C(=O)NC(=S)NNC(=O)c1ccc(Cl)cc1Cl | 102* | -12 | 66* | 19 | ? | -7
CC/C(=C/c1ccccc1OC)c1cc(-c2ccccc2)cc2oc3ccccc3c12 | / | / | 1 | / | / | /
CCCCCCCCCC[n+]1ccc(/C=C/c2c[nH]c3ccccc23)cc1 | / | / | 68* | / | / | /
O=C(COC(=O)C1CC1)NCCc1ccccc1 | / | / | 0 | -8 | / | /
CCCCNC(=O)[C@@H]1CC=C[C@@H]2CCN(Cc3ccc(OC)c(OC)c3)C(=O)[C@@H]21 | / | / | -1 | / | / | /
Cc1ccc(C(=O)Nc2ccc3c(c2)CCC3)cc1 | -2 | 0 | 2 | -4 | ? | 35*
CN(C)c1cc2c3ccccc3ccc2c2ccccc12 | / | / | 0 | / | / | /
COCCCCOc1cc2nc(N3CCCN(C)CC3)nc(NC3CCN(C)CC3)c2cc1OC | / | / | 0 | / | / | /
COc1cc(C)ccc1OCc1cc(C(=O)N2CCN(C3CCCCC3)CC2)no1 | 0 | -15 | 0 | 3 | 10 | 2
Fc1ccc(C2CC(c3ccco3)=NN2c2ccccc2)cc1 (stereo not given) | 0 | 20 | 3 | -12 | 0 | 10
CCCCCCC[n+]1ccc(/C=C/c2c(C)[nH]c3ccccc23)cc1 | / | / | 57* | / | / | /
Cc1ccc2nc(/C(C#N)=C/c3ccc(-c4ccc(F)cc4F)o3)[nH]c2c1 | 52* | / | 22 | -1 | / | -4
COc1cccc(/C=C/c2ccnc3ccccc23)c1OC | / | / | -1 | / | / | /
Cc1cccc(C(=O)NC2CCN(C#N)CC2)c1 | -2 | / | / | / | / | -2
SMILES | TRHR agonist | TRPV1 potentiator | TRPML1 ag | TRPML1 blocker | TRPV1 agonist | TRHR enhancer
O=C1Nc2ccccc2/C1=C/c1ccccc1Cl | 0 | 10 | -2 | 5 | 2 | -2
Cc1cccc(NC(=O)CCC(=O)N/N=C/c2ccco2)c1C | 0 | -6 | 0 | 0 | -8 | 34*
Cc1cc(/C=C2/C(=O)N(C)C(=S)N2C)ccc1N1CCCC1 | 29 | 16 | ? | -7 | 20 | -3
CCN(CC)c1ccc2cc(-c3nnc(-c4cccc(Cl)c4)o3)c(=O)oc2c1 | 171* | / | 62* | -20 | / | 28
C=C(C)C1CC=C(C)/C(=N/NC(=O)c2ccccc2[N+](=O)[O-])C1 (stereo not given) | 1 | -13 | 2 | 4 | 3 | 36*
Cc1cccc(N2CCN(C(=O)CCn3c(=O)[nH]c4ccsc4c3=O)CC2C)c1 (stereo not given) | -2 | -4 | 0 | -6 | -5 | 32*
COc1cc(/C=N/NC(=O)CCN2CCCCC2)ccc1O | 1 | 3 | 0 | 14 | -1 | 34*
CC(=O)c1ccc(NC(=O)N2CCN(c3ccc(C)cc3)C(C)C2)cc1 (stereo not given) | -1 | 2 | 0 | 18 | 84* | 2
CC1(C)CC(=O)C(C(c2ccco2)C2C(=O)CC(C)(C)CC2=O)C(=O)C1 | 0 | -8 | -1 | 2 | 2 | 39*
Cc1c(C(=O)O)nn(-c2cccc(C(F)(F)F)c2)c(=O)c1C#N | 0 | 3 | 0 | -1 | 2 | -11
O=C(N=c1ccn(-c2nc3ccccc3nc2NS(=O)(=O)c2ccccc2)cc1)c1ccccc1Cl | 5 | 6 | 9 | -10 | -4 | 39*
Cc1nc2ccc(S(=O)(=O)N3CCN(S(=O)(=O)c4c(F)cccc4F)CC3)cc2s1 | 0 | / | / | / | / | 1
CCOc1cc(/C=N/NC(=O)CSc2nncn2C)ccc1OC(=O)c1ccc(Cl)cc1 | -1 | 1 | 0 | 51 | -2 | 30*
CC(=O)Nc1ccc(NC(=O)COc2ccc(Br)cc2C)cc1 | 0 | 6 | -1 | -6 | 26 | 2
Cc1ccc(NC(=O)CCN2C(=O)c3ccccc3C2=O)cc1 | 0 | 16 | 0 | -21 | 5 | -8
N#CC1=C(N)C2=C(N3CCCCC3)CCCC2C1(C#N)C#N (stereo not given) | 1 | -5 | 2 | 13 | 2 | 3
Cc1cc[n+](CC#N)cc1 | / | / | 0 | / | / | /
COc1ccc(OC)c(C(Cc2ccnc3ccccc23)Cc2ccnc3ccccc23)c1 | / | / | 0 | / | / | /
O=C(c1cc(COc2ccc(F)cc2Cl)on1)N1CCC(c2ccncc2)CC1 | 0 | 5 | 1 | 34 | 86* | -10
Cc1ccccc1C(=O)N/N=C1\SCC(=O)N1Cc1ccco1 | 0 | 8 | 1 | -24 | 0 | 37*
O=C(O)CC1SC(=Nc2ccc(O)cc2)NC1=O (stereo not given) | 0 | ? | 1 | -10 | -1 | 2
CCOC(=O)c1cc2c(N)c(C(=O)c3ccc(Br)cc3)sc2[nH]c1=O | 0 | ? | 0 | 7 | -4 | 35*
O=C(CCc1ccccc1)NC1CC(=O)N(c2cccc(F)c2)C1 (stereo not given) | 0 | / | 0 | 1 | / | 37*
COc1cc2c(C(=O)N3CCOCC3)c(CSc3ccccc3)n(C)c2cc1Br | 0 | 102* | 6 | 74 | ? | 4
COc1cccc2cc(C(=O)CS(=O)(=O)c3ccc(Cl)cc3)c(=O)oc12 | 1 | ? | 1 | 4 | 0 | 34*
SMILES | TRHR agonist | TRPV1 potentiator | TRPML1 ag | TRPML1 blocker | TRPV1 agonist | TRHR enhancer
O=C(CCSCc1ccc(Cl)cc1)NCc1cccnc1 | 0 | -3 | 0 | 3 | 81* | 1
CCOC(=O)N1CCN(C(=O)CN2C(=O)/C(=C\c3cccc(OC)c3)SC2=S)CC1 | / | / | -1 | / | / | /
CCOC(=O)CC1=C(C#N)C(c2cccnc2)C(C(=O)OCC)=C(N)O1 (stereo not given) | 0 | 2 | -1 | 12 | 0 | 1
O=C(NC1CCCN(Cc2ccc(Cl)cc2)C1)C1CCC1 (stereo not given) | -2 | 3 | 0 | 18 | -3 | 31*
Cc1ccc2cc(NC(=O)Cc3ccccc3)ccc2n1 | 0 | 4 | 4 | -7 | 5 | 3
CCCCCCCCCC[n+]1ccc(/C=C/c2c(C)[nH]c3ccccc23)c2ccccc21 | / | / | 3 | / | / | /
CCCCc1cc(=O)oc2cc(OCC(=O)N(CC)CC)ccc12 | -2 | 1 | -1 | 10 | 1 | 0
O=C(Nc1ccc(Cl)cc1Cl)c1cnn2c1NC(=C1CC1)C=C2C(F)F | / | / | 0 | / | / | /
